Our source for the outcome, max response and Potency values is PubChem BioAssay (NCATS).

Inconclusive results are not listed. Values without a mark were called inactive. The source made the active and inactive calls. The call rests on the fitted dose curve; in most records, active means well fitted inhibition curve with a large enough effect; inconclusive means small, poorly fitted or top-dose-only effect; inactive means flat fitted curve, though single readings scatter.

One experiment has as its system CRL-7250. The experiment in a line: Cytotoxic Profiling of Annotated Libraries Using Quantitative High-Throughput Screening (AID 1296008). Further: nearly all actives have a fitted effect of over 60% in size. The settings on record: Five cell lines viability, CellTiter-Glo ATP luminescence, 48-72 h; max response: hits give low values. An outline of the steps:
(§1)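 Cells exposed to compounds for 48 or 72 hr at 37 degrees Celsius. Viability read as ATP-coupled luminescence with CellTiter-Glo after 10 min at room temperature.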
A general note: Cellular ATP, detected with luciferase, serves as a proxy for viable cell number.

For a further experiment, the system named is HEK293. The description is as above. The settings on record: Five cell lines viability, CellTiter-Glo ATP luminescence, 48-72 h; max response: hits give low values. An outline of the steps:
as §1
On the % scale 0 is the no-effect control and ±100 the full control effect; potency means the concentration at half of the fitted maximal effect.

With `C[C@@H]1O[C@@H](O[C@H]2[C@H](OC(=O)[C@]34CCC(C)(C)C[C@H]3C3=CCC5[C@@]6(C)C[C@H](O)[C@H](O[C@@H]7O[C@H](CO)[C@@H](O[C@H]8OC[C@](O)(CO)[C@H]8O)[C@H](O)[C@H]7O)[C@@](C)(CO)C6[C@H](O)C[C@@]5(C)[C@]3(C)C[C@H]4O)OC[C@H](O)[C@@H]2O)[C@H](O)[C@H](O)[C@H]1O[C@@H]1OC[C@@H](O)[C@H](O[C@@H]2OC[C@](O)(CO)[C@H]2O)[C@H]1O` (stereo partly specified), the compound was called inactive with CRL-7250. Moreover, the max response with HEK293 was 0.437%.

Turning to `COc1cccc(Nc2ncnn3ccc(CN4CC[C@@H](N)[C@H](O)C4)c23)c1`, the Potency with CRL-7250 is 8200 nM (active); in the experiment on HEK293 it was 13000 nM (active).

For `O=C(OC[C@H]1O[C@H](O[C@]2(CO)O[C@H](CO)[C@@H](O)[C@@H]2O)[C@H](O)[C@@H](O)[C@@H]1O)c1ccccc1`, the max response in the experiment on CRL-7250 is -1.41%; in the experiment on HEK293 it was 1.14%.

For `CC(C)CCC[C@@H](C)[C@H]1CC[C@H]2[C@@H]3CC(=O)[C@H]4C[C@@H](O)CC[C@]4(C)[C@H]3CC[C@]12C`, the max response in the experiment with CRL-7250 is -2.74%; with HEK293, -0.18%.

Consider `C/C=C/C1=CC2=C(CO1)C(=O)C(C)(O)C(OC(=O)c1c(C)cc(OC)cc1O)C2` (stereo unspecified), for which, in the experiment on CRL-7250, the max response was -7.89%. In addition, the Potency in the experiment on HEK293 was 11400 nM (active).

Consider `C/C=C1\[C@H](OC2OC(COC3OC(CO)C(O)C(O)C3O)C(O)C(O)C2O)OC=C(C(=O)OC)[C@H]1CC(=O)OCCc1ccc(O)cc1` (stereo partly specified), for which the figures for the max response in the experiment with CRL-7250 and in the experiment on HEK293 were -3.04% and -70.9%, respectively.

With `C=C[C@@](C)(O)CC/C=C(\C)C(=O)O[C@@H]1[C@@H]2O[C@]2(C)[C@H]2[C@H](O[C@@H]3O[C@H](CO)[C@@H](O)[C@H](O)[C@H]3O)OC=C[C@@]12O`, the max response in the experiment on CRL-7250 is -6.64%; with HEK293 it was 0.966%.

As for `C[C@H](N)C(=O)N[C@@H](Cc1ccc(O)cc1)C(=O)N1CCC[C@H]1C(=O)NCC(=O)N[C@@H](CCCCN)C(=O)N[C@@H](Cc1ccccc1)C(N)=O`, the outcome in the experiment with CRL-7250 was inactive. The max response in the experiment on HEK293 is 2.75%.

Turning to `COc1ccc([C@@]2(O)c3c(ccc4c3OC(C)(CCC=C(C)C)C=C4)NC(=O)[C@@H]2OC)cc1` (stereo partly specified), the max response with CRL-7250 is 4.89%; with HEK293 it was -3.72%.

Take `CC1(C)CC2C=C(C(=O)O)C3COC(=O)C(O)(CO)C23C1` (stereo unspecified): the max response is -19.1% in the experiment on CRL-7250 and 4.03% with HEK293.

Turning to `CC(=O)c1c(O)cc(O[C@@H]2O[C@H](CO)[C@@H](O)[C@H](O)[C@H]2O)cc1O`, the max response in the experiment with CRL-7250 is -2.16%; in the experiment with HEK293, 1.76%.

Turning to `COc1cc(/C=C/C(=O)OC[C@H]2O[C@@](CO)(O[C@H]3O[C@H](CO)[C@@H](O)[C@H](O)[C@H]3O)[C@@H](OC(=O)/C=C/c3ccc(O)c(OC)c3)[C@@H]2O)ccc1O`, the values for the max response in the experiment on CRL-7250 and in the experiment with HEK293 were -25.3% and 4.27%, respectively.

For the compound `CN(C)C(=O)NC1CCC(CCN2CCN(c3cccc(Cl)c3Cl)CC2)CC1` (stereo unspecified), the max response in the experiment on CRL-7250 is 1.18%; in the experiment on HEK293, -2.35%.

As to `COc1ccc2[nH]c3c(-c4cccc5ccccc45)nccc3c2c1`, the Potency in the experiment with CRL-7250 is 1160 nM (active); with HEK293, 1300 nM (active).

Consider `CC(=O)N[C@@H](CCCCN)C(=O)N(C)[C@@H](CC(C)C)C(=O)N[C@H](C(=O)N(C)[C@@H](Cc1ccccc1)C(=O)N[C@H](Cc1ccccc1)C(N)=O)C(C)C`, for which, in the experiment on CRL-7250, the result was inactive. The max response with HEK293 is -3.34%.

Regarding `O=C(O)c1cc2cccc([N+](=O)[O-])c2[nH]1`, the results for the max response in the experiment on CRL-7250 and in the experiment on HEK293 were -12.6% and 2.87%, respectively.

For the compound `CC(=O)c1ccc2c(c1)C(O)C(C(C)(C)O)O2` (stereo unspecified), the figures for the max response in the experiment with CRL-7250 and with HEK293 were -0.999% and -3.07%, respectively.

Regarding `CN1C2CCC1CC(OC(=O)[C@H](CO)c1ccccc1)C2` (stereo partly specified), the max response with CRL-7250 was 0.824%; in the experiment with HEK293, -10.6%.

Regarding `COc1ccc(F)cc1-c1cc(NC(=O)[C@@H]2CCCNC2)ncc1Cl`, the Potency was 291 nM (active) in the experiment on CRL-7250 and 259 nM (active) in the experiment on HEK293.

Regarding `COc1cc(NC(=O)Nc2cccc(CNC(=O)O[C@H]3CCOC3)c2)ccc1-c1cnco1`, the Potency in the experiment with CRL-7250 is 8200 nM (active); with HEK293, 2310 nM (active).

`CCc1cnn2c(NCc3ccc[n+]([O-])c3)cc(N3CCCCC3CCO)nc12` (stereo unspecified): the figures for the Potency in the experiment on CRL-7250 and in the experiment with HEK293 were 4.6 nM (active) and 13 nM (active), respectively.

For `C=C1CCC2C(C(C)(C)O)CCC2(C)CC(O)C(=C)CCC1O` (stereo unspecified), the max response in the experiment on CRL-7250 is -17.3%; in the experiment on HEK293, 2.07%.

`CC1CCC2(C(=O)O)CCC3(C)C(=CCC4C5(C)CCC(OC(=O)/C=C/c6ccccc6)C(C)(C)C5CCC43C)C2C1C` (stereo unspecified): the call in the experiment on CRL-7250 was inactive. Further, the max response with HEK293 is -4.63%.
